Experimental data published in the supplement of paper PMC10338343.
± gives the standard deviation.

Each sequence was assayed on MILI (PIWIL2) piRISC loaded with L1MC piRNA (26 nt) (assay: pre-steady-state target cleavage rate (min^-1); guide: L1MC piRNA 5'p-UAACUAAAUACUAUGCAAGCUGUAGG; MIWI and MILI are mouse PIWI proteins and EfPiwi is from a freshwater sponge; tags in brackets are library labels; higher = faster piRNA-guided slicing of the target). Conditions: auxiliary factor: none (no GTSF1).
Summary of the method: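 Cleave-'n-Seq: 1 nM active affinity-purified piRISC with one synthetic guide and 0.1 nM transcribed, DNA-blocked target RNA library were mixed, with or without 500 nM GTSF1 partner protein, in HEPES–potassium acetate buffer at 33 °C for 0–8 or 0–960 min. Uncleaved targets were sequenced and normalised to depth and to weakly complementary targets, three trials were pooled, and k3 was capped at 0.0001 min^-1. The pre-steady-state cleavage rate was fitted […].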

| Sequence | pre-steady-state target cleavage rate |
| --- | --- |
| UCCUGGAUCAGCUUGCAUAGUAUUUAGUUU [g2:g22:cont:t1U] | 0.0189 ± 0.0043 |
| UCCUGGAUCUGCUUGCAUAGUUUUUAGUUA | 0.00511 ± 0.002 |
| UCCUCUUACAGCUUGCAUAGUAUUUAGUUA | 0.00963 ± 0.0032 |
| UCCUCCUACAGAUUGCAUAGUAUUUAGUUA | 0.00814 ± 0.0018 |
| UCCUCUCUACAGCUUGCAUAGUAUUUAGUUA | 0.00895 ± 0.0022 |
| UCCUGCUACACGUUGCAUAGUAUUUAGUAA | 0.00567 ± 0.0021 |
| UCCUGCUUCAGCUUGCAUAGUAUUUAGAUA | 0.00373 ± 0.002 |
| UCCUGCUACACUUGCAUAGUAUUUAGUUA | 0.00611 ± 0.0023 |
| UCCUGGUACAGCAUGCAUAGUAUUUAGUAA | 0.00467 ± 0.0031 |
| UCCUCCAUGAGCUUGCAUAGUAUUUAGUUA | 0.00711 ± 0.0021 |
| UCCUGGUACAGCUGUGCAUAGUAUUUAGUUA | 0.0118 ± 0.0046 |
| UCCUGGUACAGCUUGGUUAGUAUUUAGUUA | 0.0135 ± 0.0038 |
| UCCUGCUACAGCUUGCUUAGUUUUUAGUUA | 0.00366 ± 0.0015 |
| UCCUGGUACAGCUUGCAUAGUAUUUAGUCUA | 0.00783 ± 0.0041 |
| UCCUGGAUGAGCUAGCAUUGUAUUUAGUUA | 0.00446 ± 0.0025 |
| UCCUGGAUGAGCUAUGCAUAGUAUUUAGUUA | 0.0126 ± 0.0025 |
| UCCUGCUACAGCUUGCAUAGUAUUUAGUUU [g2:g25:cont:t1U] | 0.0127 ± 0.0035 |
| UCCUGGAUGAGCUUGCUUAGUAUUUAGUUA | 0.00685 ± 0.0025 |
| UCCUGGAUCAGCUUGCAAAGUAUUUAGUUA | 0.00946 ± 0.0023 |
| UCCUGGUACAGCUUGCAUUGUAUUUAGUUA | 0.0101 ± 0.0041 |
| UCCUGGAACAGCUUGAAUAGUAUUUAGUUA | 0.00657 ± 0.0025 |
| UCCUGGUACAGGAAGCAUAGUAUUUAGUUA | 0.00538 ± 0.0026 |
| UCCUGGAUGAGCUUGCAUCGUAUUUAGUUA | 0.00554 ± 0.0025 |
